Each structure is given as a SMILES string.

As usually defined, the inhibition is the change of the read-out against control, counted positive when it falls.

For assay [1], the target named is Tyrosine-protein kinase SYK (Homo sapiens) (UniProt P43405). Conditions: at 1 µM.
Assay [2] addresses T1, Tyrosine-protein kinase Tec (Homo sapiens) (UniProt P42680).
T1 sequence (whole entry): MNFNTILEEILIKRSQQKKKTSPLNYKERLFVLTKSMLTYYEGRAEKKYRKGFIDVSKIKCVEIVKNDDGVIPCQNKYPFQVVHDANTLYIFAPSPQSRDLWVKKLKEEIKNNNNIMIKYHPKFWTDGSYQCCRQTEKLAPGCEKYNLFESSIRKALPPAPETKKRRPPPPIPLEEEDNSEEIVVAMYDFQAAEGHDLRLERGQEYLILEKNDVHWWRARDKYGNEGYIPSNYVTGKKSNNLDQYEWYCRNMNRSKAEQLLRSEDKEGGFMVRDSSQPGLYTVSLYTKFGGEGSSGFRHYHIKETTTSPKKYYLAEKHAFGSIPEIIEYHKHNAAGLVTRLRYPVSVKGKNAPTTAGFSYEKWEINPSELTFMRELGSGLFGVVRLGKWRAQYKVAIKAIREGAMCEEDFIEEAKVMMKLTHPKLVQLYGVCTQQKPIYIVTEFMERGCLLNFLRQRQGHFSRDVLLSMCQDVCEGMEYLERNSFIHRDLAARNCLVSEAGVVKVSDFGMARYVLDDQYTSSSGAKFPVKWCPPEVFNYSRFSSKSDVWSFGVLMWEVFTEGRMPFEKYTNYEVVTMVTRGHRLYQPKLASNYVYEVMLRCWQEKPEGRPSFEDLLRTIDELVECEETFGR
Conditions: at 0.1 µM.

In assay [3] the target is T1, Tyrosine-protein kinase Tec (Homo sapiens). To be noted: at 1 µM.
Assay [4] concerns the target Angiopoietin-1 receptor (Homo sapiens) (UniProt Q02763). To be noted: at 0.1 µM.
The target is the same in assay [5]. Conditions: at 1 µM.
Assay [6] addresses T2, Non-receptor tyrosine-protein kinase TNK1 (Homo sapiens) (UniProt Q13470).
T2 sequence (whole entry): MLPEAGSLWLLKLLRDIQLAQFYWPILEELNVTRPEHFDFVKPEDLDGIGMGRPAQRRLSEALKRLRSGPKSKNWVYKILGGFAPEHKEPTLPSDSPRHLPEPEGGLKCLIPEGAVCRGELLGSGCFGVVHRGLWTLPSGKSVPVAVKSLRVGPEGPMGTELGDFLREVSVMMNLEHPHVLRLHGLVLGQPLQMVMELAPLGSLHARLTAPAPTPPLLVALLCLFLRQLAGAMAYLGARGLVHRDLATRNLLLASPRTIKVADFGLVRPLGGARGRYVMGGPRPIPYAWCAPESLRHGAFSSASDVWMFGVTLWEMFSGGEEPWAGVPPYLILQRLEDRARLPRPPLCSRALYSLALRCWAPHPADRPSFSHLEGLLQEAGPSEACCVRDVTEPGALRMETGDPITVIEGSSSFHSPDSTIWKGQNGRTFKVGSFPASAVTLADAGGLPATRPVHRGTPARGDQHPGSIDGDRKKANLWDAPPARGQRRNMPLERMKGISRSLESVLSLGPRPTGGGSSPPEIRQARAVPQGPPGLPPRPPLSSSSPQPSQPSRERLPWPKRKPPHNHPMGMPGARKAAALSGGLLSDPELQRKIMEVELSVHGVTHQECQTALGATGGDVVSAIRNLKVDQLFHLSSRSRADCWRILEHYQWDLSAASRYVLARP
Conditions: at 0.1 µM.

The target of assay [7] is T2, Non-receptor tyrosine-protein kinase TNK1 (Homo sapiens). Conditions: at 1 µM.
Assay [8] concerns the target Activated CDC42 kinase 1 (Homo sapiens) (UniProt Q07912). To be noted: at 0.1 µM.
The target is the same in assay [9]. Conditions: at 1 µM.
Assay [10] addresses High affinity nerve growth factor receptor (Homo sapiens) (UniProt P04629). To be noted: at 0.1 µM.

Sequence of Angiopoietin-1 receptor (Homo sapiens) (Q02763 whole entry): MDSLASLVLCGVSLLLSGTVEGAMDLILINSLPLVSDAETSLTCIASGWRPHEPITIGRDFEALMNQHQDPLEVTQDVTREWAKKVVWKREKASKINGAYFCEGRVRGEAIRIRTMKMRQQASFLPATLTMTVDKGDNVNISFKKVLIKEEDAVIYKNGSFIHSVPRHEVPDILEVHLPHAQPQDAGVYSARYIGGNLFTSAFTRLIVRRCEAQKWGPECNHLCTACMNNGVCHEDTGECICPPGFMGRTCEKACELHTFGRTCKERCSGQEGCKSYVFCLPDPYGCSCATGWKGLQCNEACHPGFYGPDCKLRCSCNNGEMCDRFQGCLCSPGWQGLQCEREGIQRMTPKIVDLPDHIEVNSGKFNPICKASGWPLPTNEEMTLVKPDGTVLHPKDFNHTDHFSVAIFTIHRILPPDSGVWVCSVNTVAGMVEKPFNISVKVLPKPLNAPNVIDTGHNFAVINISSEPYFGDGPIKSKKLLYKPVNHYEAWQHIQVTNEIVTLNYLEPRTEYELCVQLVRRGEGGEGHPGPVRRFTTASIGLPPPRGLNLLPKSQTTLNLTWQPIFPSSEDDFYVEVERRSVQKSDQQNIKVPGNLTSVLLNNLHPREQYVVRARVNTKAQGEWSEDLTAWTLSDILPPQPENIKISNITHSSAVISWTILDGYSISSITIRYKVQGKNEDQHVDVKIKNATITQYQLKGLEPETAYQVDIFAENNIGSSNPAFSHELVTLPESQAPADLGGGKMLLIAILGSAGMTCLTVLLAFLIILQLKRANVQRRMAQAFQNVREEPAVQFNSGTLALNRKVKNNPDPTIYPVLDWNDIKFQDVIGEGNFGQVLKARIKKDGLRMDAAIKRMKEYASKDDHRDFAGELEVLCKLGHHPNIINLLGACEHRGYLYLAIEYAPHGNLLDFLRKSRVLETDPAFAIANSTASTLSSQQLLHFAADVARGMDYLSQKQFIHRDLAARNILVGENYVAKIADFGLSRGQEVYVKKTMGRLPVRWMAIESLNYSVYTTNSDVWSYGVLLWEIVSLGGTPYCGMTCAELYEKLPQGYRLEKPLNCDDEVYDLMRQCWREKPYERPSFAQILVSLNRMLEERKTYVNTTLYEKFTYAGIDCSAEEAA
Sequence of High affinity nerve growth factor receptor (Homo sapiens) (P04629 33-796 limits assumed): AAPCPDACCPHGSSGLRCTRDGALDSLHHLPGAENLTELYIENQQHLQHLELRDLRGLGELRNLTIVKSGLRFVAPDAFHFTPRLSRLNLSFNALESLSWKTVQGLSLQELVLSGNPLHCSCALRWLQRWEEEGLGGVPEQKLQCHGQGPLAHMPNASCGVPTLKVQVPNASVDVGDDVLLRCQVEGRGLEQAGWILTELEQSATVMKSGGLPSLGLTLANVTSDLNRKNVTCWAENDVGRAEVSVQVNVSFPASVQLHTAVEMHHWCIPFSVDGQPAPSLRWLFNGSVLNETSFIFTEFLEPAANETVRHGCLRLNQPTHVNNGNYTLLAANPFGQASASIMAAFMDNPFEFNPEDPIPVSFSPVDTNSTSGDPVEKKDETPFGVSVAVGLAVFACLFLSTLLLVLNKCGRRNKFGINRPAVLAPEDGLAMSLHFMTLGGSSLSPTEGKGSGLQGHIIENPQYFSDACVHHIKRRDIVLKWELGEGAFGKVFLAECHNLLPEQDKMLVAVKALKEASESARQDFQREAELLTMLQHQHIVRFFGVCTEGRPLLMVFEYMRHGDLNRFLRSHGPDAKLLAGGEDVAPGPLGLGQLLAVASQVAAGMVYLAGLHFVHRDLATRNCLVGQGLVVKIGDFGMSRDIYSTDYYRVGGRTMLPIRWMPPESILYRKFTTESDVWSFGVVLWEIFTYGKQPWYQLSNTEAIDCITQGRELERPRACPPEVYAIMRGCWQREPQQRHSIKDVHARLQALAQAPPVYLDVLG
Sequence of Activated CDC42 kinase 1 (Homo sapiens) (Q07912 whole entry, looked up): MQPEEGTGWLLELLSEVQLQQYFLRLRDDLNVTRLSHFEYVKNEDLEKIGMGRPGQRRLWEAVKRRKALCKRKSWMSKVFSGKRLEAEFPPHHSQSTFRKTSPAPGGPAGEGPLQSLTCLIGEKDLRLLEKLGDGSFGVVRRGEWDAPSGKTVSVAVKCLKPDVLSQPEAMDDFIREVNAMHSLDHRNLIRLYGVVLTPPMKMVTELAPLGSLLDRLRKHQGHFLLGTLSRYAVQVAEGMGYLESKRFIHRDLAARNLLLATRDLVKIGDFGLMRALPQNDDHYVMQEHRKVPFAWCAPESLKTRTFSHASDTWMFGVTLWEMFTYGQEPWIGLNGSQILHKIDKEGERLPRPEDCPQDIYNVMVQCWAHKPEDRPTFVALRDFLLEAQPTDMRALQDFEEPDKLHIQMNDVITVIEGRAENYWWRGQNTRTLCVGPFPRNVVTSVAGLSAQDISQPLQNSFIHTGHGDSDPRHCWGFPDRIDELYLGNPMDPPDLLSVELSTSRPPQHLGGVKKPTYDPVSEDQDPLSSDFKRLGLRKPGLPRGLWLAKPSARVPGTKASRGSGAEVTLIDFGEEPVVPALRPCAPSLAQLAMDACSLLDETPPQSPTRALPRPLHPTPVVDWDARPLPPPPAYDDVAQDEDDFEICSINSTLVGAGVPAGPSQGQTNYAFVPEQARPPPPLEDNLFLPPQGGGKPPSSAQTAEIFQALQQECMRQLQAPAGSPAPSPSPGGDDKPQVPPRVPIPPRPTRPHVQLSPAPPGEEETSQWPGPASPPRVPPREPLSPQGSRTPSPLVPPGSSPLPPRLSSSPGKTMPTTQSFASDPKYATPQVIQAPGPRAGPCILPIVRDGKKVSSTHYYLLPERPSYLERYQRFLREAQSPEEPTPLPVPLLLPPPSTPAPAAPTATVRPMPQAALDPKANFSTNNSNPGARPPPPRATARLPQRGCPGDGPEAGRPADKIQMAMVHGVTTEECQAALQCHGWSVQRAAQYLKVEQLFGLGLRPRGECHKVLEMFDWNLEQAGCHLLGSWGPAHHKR

Regarding `COc1cccc(-n2ncc3c(N/N=C/c4ccc(S(C)(=O)=O)cc4)ncnc32)c1`, the inhibition in assay [1] is -1.66%; in [2], -0.19%; in [3], 10.4%; in assay [4], 7.64%; in [5] it was 31.4%; in [6], 10.4%. Further, the inhibition in assay [7] amounted to 20%; in assay [8], 1.34%; in assay [9], 1.96%; in assay [10] it was 4.94%.
Consider `COc1cccc(-n2nc(C)c3c(N/N=C(\C)c4ccncc4)ncnc32)c1`, for which the inhibition in assay [1] is 2.38%; in assay [2], 1.82%; in [3], 3.53%; in assay [4], 0.73%; in assay [5], 2.25%; in assay [6], -1.41%. Moreover, the inhibition in [7] is 0.13%; in [8] it was -0.22%; in assay [9], 0.84%; in assay [10], 0.99%.
With `OCc1ccc(-c2nc(-c3ccccn3)c(-c3ccc4c(c3)OCO4)[nH]2)cc1`, the inhibition was -0.31% in assay [1]; 7.61% in assay [2]; 11.1% in assay [3]; 2.48% in [4]; 6.23% in assay [5]; 5.37% in [6]. Further, the inhibition was -4.68% in [7], 1.72% in assay [8], 2.78% in assay [9] and 3.27% in assay [10].
`Cc1ccc(C(=O)NC2CC2)cc1-c1ccc2[nH]ncc2c1`: the inhibition was -0.05% in assay [1]; -3.67% in assay [2]; -3.15% in assay [3]; 0.34% in assay [4]; 3.3% in assay [5]; -1.01% in assay [6]. Further, the inhibition in assay [7] is 4.02%; in assay [8] it was -0.76%; in assay [9] it was 2.48%; in [10] it was 1.88%.
`COc1ccc2ncnc(Nc3ccc(OCc4ccccc4)cc3)c2c1`: the inhibition in assay [1] is -1.05%; in [2], 2.8%; in assay [3], 4.49%; in [4] it was 2.79%; in assay [5] it was 5.45%; in [6] it was 2.34%. Moreover, the inhibition in assay [7] was determined as 12.3%; in assay [8], 0.68%; in assay [9], 1.66%; in [10], 0.33%.
As to `Cc1ccc(O)cc1Nc1ccnc2ccc(S(C)(=O)=O)cc12`, the inhibition was -3.99% in assay [1]; 77.9% in assay [2]; 82.7% in assay [3]; 27.1% in assay [4]; 70.5% in assay [5]; 4.13% in assay [6]. Besides, the inhibition in assay [7] is 13.7%; in assay [8], 9.97%; in assay [9], 54.8%; in [10] it was 2.69%.
`O=C1Nc2ccc(-c3cccnc3)cc2C1=Cc1cc(Br)c(O)c(Br)c1`: the inhibition in assay [1] was -2.96%; in assay [2], 3.68%; in [3] it was 8.99%; in [4] it was 1.2%; in assay [5] it was 2.63%; in [6], 52.5%. Further, the inhibition in assay [7] worked out at 80.6%; in assay [8], 1.09%; in [9], 3.05%; in [10], 4.7%.
Regarding `Cc1ccc2c(-c3ccnc(Nc4cccc(C(F)(F)F)c4)n3)c(-c3ccccc3)nn2n1`, the inhibition is -5.34% in assay [1]; 8.8% in [2]; 38.3% in assay [3]; 3.55% in [4]; 8.11% in [5]; 2.78% in [6]. Also, the inhibition in [7] worked out at 19.5%; in [8], 0.98%; in [9], 2.35%; in assay [10] it was 1.79%.
Turning to `N#Cc1c(NC(=O)c2ccccc2F)sc2c1CCCC2`, the inhibition in [1] is 0.42%; in [2] it was -1.7%; in [3] it was 0.35%; in assay [4] it was -1.22%; in assay [5], 3.44%; in assay [6], -2.62%. Also, the inhibition in assay [7] was -0.58%; in assay [8], -0.05%; in assay [9], 3%; in [10], -0.84%.
As to `Oc1cccc(-c2nc(-c3ccccc3)[nH]c2-c2ccncc2)c1`, the inhibition worked out at 1.53% in assay [1]; 5.02% in assay [2]; 9.92% in assay [3]; 3.23% in assay [4]; 15.7% in [5]; 3.62% in [6]. Also, the inhibition in assay [7] was determined as 12.3%; in assay [8], 1.47%; in assay [9], 2.85%; in [10] it was 3.43%.
For `O=C1Nc2ccccc2/C1=C/Nc1ccc2[nH]c(=O)[nH]c2c1`, the inhibition in assay [1] is -5.15%; in [2], 9.34%; in [3] it was 13.8%; in assay [4] it was 5.76%; in assay [5] it was 9.19%; in assay [6] it was 4.65%. Also, the inhibition in [7] was 21.3%; in [8], 1.41%; in [9], 4.86%; in assay [10], 11.6%.
For the compound `NS(=O)(=O)c1ccc(N/N=C2\C(=O)Nc3ccc(Cl)cc32)cc1`, the inhibition in assay [1] is -3.16%; in [2] it was 4.2%; in assay [3], 6.14%; in assay [4], 0.79%; in assay [5] it was 3.42%; in [6] it was 3.04%. The inhibition in assay [7] is 20.5%; in [8], 0.4%; in [9], 3.7%; in assay [10], 3.01%.
Consider `NS(=O)(=O)c1cccc(-c2cc3ccncc3cc2OCc2ccccc2)c1`, for which the inhibition is -1.17% in assay [1]; 5.34% in assay [2]; 8.79% in assay [3]; 4.31% in [4]; 7.65% in [5]; 1.24% in [6]. The inhibition in assay [7] amounted to 4.7%; in assay [8], 0.71%; in [9] it was 1.65%; in assay [10] it was 1.41%.
As to `Nc1ccc(C#Cc2cncnc2Nc2ccc(OCc3cccc(F)c3)c(Cl)c2)cc1`, the inhibition was -2.35% in assay [1]; -0.48% in assay [2]; 3.77% in [3]; 1.84% in assay [4]; 3.47% in assay [5]; -0.01% in assay [6]. The inhibition in assay [8] was found to be 1.62%; in assay [9], 1.81%; in [10], 4.31%.
Consider `CN(c1ccc(NC(=O)Nc2ccc(OC(F)(F)F)cc2)cc1)c1ccnc(Nc2cccc(S(N)(=O)=O)c2)n1`, for which the inhibition in assay [2] was found to be 0.44%; in [3], 7.04%; in assay [4], 36%; in [5] it was 79.2%; in assay [6] it was 21.4%; in [7], 82.2%. For the same compound, the figures for the inhibition in assay [8], in assay [9] and in [10] were 0.67%, 4.69% and 30%, respectively.
On to `COc1cc2ncnc(Nc3ccc4c(cnn4Cc4ccccc4)c3)c2cc1OC`, for which the inhibition was determined as 0.48% in assay [1]; 3.95% in [2]; 17.7% in assay [3]; 4.78% in assay [4]; 10.2% in [5]; 7.1% in [6]. The inhibition in assay [7] is 35.6%; in assay [8] it was 0.51%; in [9], 4.91%; in assay [10], 0.45%.
For the compound `CN1CCN(C(=O)c2ccc(NC(=O)Nc3ccc(N(C)c4ccnc(Nc5ccc(CS(C)(=O)=O)cc5)n4)cc3)cc2)CC1`, the inhibition is -2.49% in assay [1]; 10.1% in assay [2]; 37.1% in [3]; 33.2% in [4]; 67.1% in assay [5]; 46.2% in assay [6]. The inhibition stood at 8.52% in assay [8], 61% in [9] and 7.78% in [10].

The values are drawn from ChEMBL document CHEMBL1961873, “Compounds: GSK PKIS; Assays: Nanosyn kinase panel” (2012).
